USP30 block = inhibitors of human USP30 deubiquitinase; inhibition, % at 25 µM; Ubiquitin carboxyl-terminal hydrolase 30 (Homo sapiens), Q70CQ3; actives 5.3% (n = 47,000); purified USP30, Ub-rhodamine cleavage fluorescence
USP17 inh = inhibitors of human USP17 deubiquitinase; Ubiquitin carboxyl-terminal hydrolase 17-like protein 5 (Homo sapiens), A8MUK1; purified USP17, Ub-rhodamine cleavage fluorescence, 3 h; inhibition, % at 50 µM; actives 6.5% (n = 47,000)
USP10 inh = inhibitors of human USP10 deubiquitinase; inhibition, % at 20 µM; purified USP10, Ub-rhodamine fluorescence, 60 min; actives 1.1% (n = 47,000)
USP8 inh = inhibitors of human USP8 deubiquitinase. AID 1645853, 2021. actives 4.2% (n = 47,000). inhibition, % at 20 µM. Ubiquitin carboxyl-terminal hydrolase 8 (Homo sapiens), P40818. purified USP8, Ub-rhodamine cleavage fluorescence, 30 min
Target sequence (P40818 whole entry, looked up): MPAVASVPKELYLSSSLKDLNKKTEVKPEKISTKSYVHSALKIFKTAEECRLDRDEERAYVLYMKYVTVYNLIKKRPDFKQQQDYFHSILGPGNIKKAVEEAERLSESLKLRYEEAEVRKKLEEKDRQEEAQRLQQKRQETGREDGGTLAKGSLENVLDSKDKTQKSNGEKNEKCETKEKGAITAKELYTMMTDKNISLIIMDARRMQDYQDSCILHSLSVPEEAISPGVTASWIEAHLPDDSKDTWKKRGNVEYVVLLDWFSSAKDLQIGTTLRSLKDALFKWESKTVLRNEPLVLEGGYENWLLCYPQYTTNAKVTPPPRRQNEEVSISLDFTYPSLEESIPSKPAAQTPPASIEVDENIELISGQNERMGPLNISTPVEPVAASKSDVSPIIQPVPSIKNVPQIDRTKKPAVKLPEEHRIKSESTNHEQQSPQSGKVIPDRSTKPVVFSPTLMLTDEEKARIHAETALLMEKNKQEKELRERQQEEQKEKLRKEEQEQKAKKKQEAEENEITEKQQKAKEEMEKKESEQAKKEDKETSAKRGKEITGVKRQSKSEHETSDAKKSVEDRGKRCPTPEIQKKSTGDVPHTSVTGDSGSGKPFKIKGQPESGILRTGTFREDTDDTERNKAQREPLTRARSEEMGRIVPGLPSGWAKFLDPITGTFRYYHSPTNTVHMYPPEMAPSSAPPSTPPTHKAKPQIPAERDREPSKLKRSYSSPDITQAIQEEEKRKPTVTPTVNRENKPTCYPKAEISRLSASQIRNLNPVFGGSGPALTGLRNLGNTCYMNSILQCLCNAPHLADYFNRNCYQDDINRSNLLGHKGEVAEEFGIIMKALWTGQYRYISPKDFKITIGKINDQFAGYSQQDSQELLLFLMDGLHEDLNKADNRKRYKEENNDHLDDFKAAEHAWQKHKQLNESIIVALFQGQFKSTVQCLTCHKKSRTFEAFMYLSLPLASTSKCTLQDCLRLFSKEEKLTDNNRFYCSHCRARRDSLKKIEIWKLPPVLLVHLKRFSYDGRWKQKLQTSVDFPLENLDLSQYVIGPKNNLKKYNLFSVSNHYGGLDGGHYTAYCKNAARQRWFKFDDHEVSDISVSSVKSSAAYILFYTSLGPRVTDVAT
USP7 block = inhibitors of human USP7 deubiquitinase; Ubiquitin carboxyl-terminal hydrolase 7 (Homo sapiens), Q93009; purified USP7, Ub-rhodamine cleavage fluorescence; inhibition, % at 20 µM; actives 0.3% (n = 47,000)
USP28 block = inhibitors of human USP28 deubiquitinase. Ubiquitin carboxyl-terminal hydrolase 28 (Homo sapiens), Q96RU2. purified USP28, Ub-rhodamine cleavage fluorescence, 30 min. inhibition, % at 25 µM. actives 3% (n = 47,000)
Starred values were filed as active, the others as inactive; x = no result shown. The list is not random: actives were taken first. Their share in the collection is about 13%. Rule as the data show it: active = inhibition above about 30%; inactive = the rest.

SMILES	USP30 block	USP17 inh	USP10 inh	USP8 inh	USP7 block	USP28 block
Cc1ccc(-c2nnc(-c3nnn(-c4ccc(C)cc4)c3C)o2)cc1	35.1*	25.1	3.8	22.6	4.4	14.6
Cc1cc(C)cc(OC(C)C(=O)Nc2ccc3nsnc3c2)c1 (centres undefined)	5.2	13.1	6.2	24.2	-5.4	7.1
COc1ccc(NC(=O)Cn2c(=O)n(CCC(=O)N3CC=C(c4ccccc4)CC3)c(=O)c3ccccc32)cc1Cl	-5.2	-6.2	3.0	0.0	1.7	-5.2
CCOc1ccc(-n2nnnc2CNC(=O)NCc2ccccc2)cc1	-14.8	-3.5	1.8	1.6	-2.4	-0.2
COc1ccc(Cl)cc1C(=O)NC1CCSc2ccccc21 (centres undefined)	9.1	8.5	5.4	4.8	3.6	10.1
CC(C)C(=O)N1CCc2cc(-c3csc(NC(=O)c4ccccn4)n3)ccc21	-92.4	-28.6	-3.6	-72.7	-17.3	-24.1
O=C1CC(c2cc3c(cc2Br)OCO3)c2cc3c(cc2N1)OCCO3 (centres undefined)	17.9	66.9*	40.4*	4.3	2.0	10.6
O=C(Cn1c(=O)n(Cc2ccco2)c(=O)c2ccc(Cl)cc21)NCC1CCCO1 (centres undefined)	13.6	8.6	0.1	11.2	-0.4	14.7
COCCNC(=O)Cn1c(=O)n(Cc2ccccc2)c(=O)c2c3c(sc21)CCC3	58.6*	29.3	0.0	14.3	-5.9	17.3
CCN(CC)C(=O)Cn1cc(S(=O)(=O)Cc2ccccc2Cl)c2ccccc21	18.3	37.7*	-0.1	1.5	-2.4	16.2
COc1ccccc1NS(=O)(=O)c1ccc2oc(SCc3cn4c(C)cc(C)nc4n3)nc2c1	30.6*	x	-1.5	-64.9	4.1	8.6
O=S(=O)(Cc1cccc(F)c1)N1CC(c2nc3ccccc3[nH]2)C1	22.3	5.7	2.1	11.1	0.2	8.5
CCn1ncc(-c2ccn(-c3ccc(N)cc3)n2)c1C	-9.9	3.5	-1.7	2.7	-1.4	-8.9
O=C(Nc1ccccc1F)NC1CCN(c2ccc(F)cc2)C1=O (centres undefined)	79.8*	51.4*	7.0	25.6	5.7	26.3
Cc1ccc(S(=O)(=O)N2C(=O)CCC2C(=O)N2CCC(C)CC2)cc1 (centres undefined)	17.4	4.9	1.7	7.6	-1.3	4.3
O=C(NCCC1=CCCCC1)c1cnn2c3c(cnc12)CCCCCC3	37.8*	19.8	9.9	14.6	-0.7	28.4
C[C@]12C(=O)N(c3ccccc3C(=O)NC3CCCCC3)C(=O)N1CCc1c2[nH]c2ccccc12	32.1*	45.2*	0.4	-0.5	3.0	6.0
O=C(Nc1ccc2ccccc2n1)c1ccccc1Cl	17.0	19.9	0.2	23.8	1.6	19.9
COc1ccccc1NC(=O)CSC1=NC2(CCCCC2)Nc2ccccc21	-69.3	53.8*	0.1	84.2*	0.8	-9.0
Cc1sc(NCc2ccccc2)nc1-c1ccccc1	0.6	-6.6	9.0	-13.5	-2.6	40.3*
O=C(Cn1c(=O)n(CCC(=O)NC2CCCC2)c(=O)c2ccccc21)Nc1ccc(Br)cc1F	-19.0	-7.5	4.2	-4.1	-3.0	-12.9
C/C1=C\CCC(C)C(O)CC(O)C(C)C(O)CCC(C)C(O)CC2(O)OC(CC(OC(=O)CC(=O)O)CC(O)CC(O)CC(O)C(C)C(O)/C=C/C(C)C(C(C)CCCCCCCCN=C(N)N)OC1=O)CC(O)C2O (centres undefined)	-42.1	2.3	-8.9	-19.3	-8.8	50.7*
CC(C)CCNC(=O)c1ccc2ccnc(N3CCN(c4ccccc4F)CC3)c2c1	-34.5	18.7	-7.6	66.9*	-0.1	-14.6
CC1=C(c2ccc(F)cc2)S(=O)(=O)NC1=NCC(=O)Nc1c(C)cccc1C	14.4	17.2	-1.3	-0.4	1.8	2.4
O=C(Nc1ccc2ccccc2n1)c1ccc(Cl)cc1	62.5*	30.1*	11.8	59.2*	10.2	12.4
SMILES	USP30 block	USP17 inh	USP10 inh	USP8 inh	USP7 block	USP28 block
COc1cccc(NC(=O)CCn2c(=O)c3cccn3c3ccccc32)c1	-139.5	-72.1	0.2	4.6	3.9	-19.5
Cc1cccc2cc3c(nc12)N(C(=O)C1CC1)CC3	-51.1	34.9*	-4.9	-1.2	-0.6	2.6
CCc1ccc(OC(C)C(=O)Nc2ccc3nsnc3c2)cc1 (centres undefined)	6.4	25.5	3.3	66.3*	-5.6	21.1
CCC(=O)N1CCc2cc(C(=O)Nc3ccccc3OC)ccc21	17.4	8.2	0.0	1.1	3.1	43.3*
COc1ccc2scc(N3CCC4(CC3)OCCO4)c(=O)c2c1	-24.9	-2.7	-5.8	-9.7	-10.0	-6.2
COC(=O)C1CCN(Cc2cc(=O)oc3cc(OC)ccc23)CC1	-0.1	0.5	1.5	7.5	1.2	-1.1
COc1ccc(C(=O)NCc2noc(C3CCCCC3)n2)cc1C#N	-3.5	-14.3	-0.4	-52.0	-9.9	42.4*
O=C(CN1C(=O)C(c2ccccc2)Oc2cccnc21)NCCCN1CCCCCC1 (centres undefined)	-61.1	40.9*	-5.4	-16.3	-54.5	-15.2
COc1ccc(CCNC(=O)CCCn2c(=O)c3ccccc3n(Cc3cccc([N+](=O)[O-])c3)c2=O)cc1OC	-1.1	-0.2	-0.8	-27.1	0.3	-1.1
Clc1ccc(CN2CCc3nc(Nc4ccc5c(c4)OCO5)ncc3C2)cc1	-16.3	2.5	6.4	30.1*	-10.7	-1.2
Cc1ccc2[nH]c3c(=O)n(CCc4ccccc4)cnc3c2c1	29.7	12.1	12.3	31.6*	6.3	-3.2
Nc1cc(C2CCN(C(=O)CCCc3ccccc3)CC2)no1	x	-1.4	-0.6	-4.6	-2.5	x
O=C1N(CC2CCCCC2)CCN1c1ccc2c(c1)CCC2	19.0	31.0*	9.1	25.3	-20.2	11.9
O=C(C1CCCN1c1nnc(N2CCCC2=O)s1)N1CCN(c2ccccc2F)CC1 (centres undefined)	24.4	-6.0	2.6	-46.6	0.9	13.1
N#Cc1c(-c2ccc(Cl)cc2)cc(-c2cccs2)nc1N	-7.9	38.2*	-0.8	17.0	-0.6	27.3
Cc1ccc(-c2nc(C(N)=O)c3[nH]c(=O)n(CCc4ccccc4)c3n2)o1	-56.5	-12.8	-10.7	-17.2	-0.6	-12.0
O=C(Cc1ccccc1F)NCC(=O)Nc1nc2ccccc2[nH]1	15.5	14.8	0.3	-17.6	1.3	3.0
Cc1ccccc1CS(=O)(=O)c1cn(CC(=O)N2CCCCC2)c2ccccc12	-10.1	-0.1	2.4	6.1	-5.1	-6.0
Cc1ccccc1C(=O)Nc1ccc2c(c1)C(=O)N(C)c1ccccc1O2	-2.7	1.5	4.5	9.1	4.3	40.2*
Cc1ccc(S(=O)(=O)N[C@H]2C[C@H]3CN(C(C)C)c4ccccc4CN3C2)cc1	-287.7	-78.3	-6.4	-29.4	0.0	-85.0

From PubChem BioAssay
